Results: PubChem BioAssay (NCATS)
Several values for one entry are separate records, joined by “and”; a condition that tells them apart may be missing. Equal values may be shown once. Results filed as inconclusive are left out. Activity calls are given as the source filed them. Unless noted, the call rests on the fitted dose curve; in most records, active means well fitted curve in the direction sought with a large enough effect; inconclusive means small, poorly fitted or top-dose-only effect, or another doubt; inactive means no such curve, though single readings can be large; an effect the other way counts as inactive or inconclusive.

Assays:
[1] = qHTS assay for small molecule disruptors of the mitochondrial membrane potential - 1 hr assay (AID 651754; calls by dose curve; further: on the % scale 0 is the no-effect control and ±100 the full control effect; nearly all actives have a fitted effect of over 35% in size)
Summary of the method: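 HepG2 cells, attached overnight at 37C, were exposed to compound or DMSO vehicle for 1 hr at 37C, 5% CO2, then stained with Mito-MPS dye for 30 min. Red aggregate versus green monomer fluorescence reports membrane potential.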

[2] = qHTS assay for small molecule disruptors of the mitochondrial membrane potential - 5 hr assay (AID 651755; calls by dose curve; further: on the % scale 0 is the no-effect control and ±100 the full control effect; nearly all actives have a fitted effect of over 40% in size)
Summary of the method: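 HepG2 cells (2,000/well), attached overnight, exposed to compound 5 hr at 37C, then Mito-MPS dye 30 min. Fluorescence read for monomers (490/535 nm) and aggregates (540/590 nm).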

[3] = biological target: Tumor necrosis factor (Homo sapiens) (UniProt P01375); assay: qHTS assay to identify small molecules that stimulate Tumor Necrosis Factor-alpha (TNF-alpha) secretion (AID 651757; active means well fitted curve in the direction sought with a large enough effect in the signal ratio; the % refers to the signal ratio; further: 0% is about no effect)
Sequence of Tumor necrosis factor (Homo sapiens) (P01375 whole entry, looked up): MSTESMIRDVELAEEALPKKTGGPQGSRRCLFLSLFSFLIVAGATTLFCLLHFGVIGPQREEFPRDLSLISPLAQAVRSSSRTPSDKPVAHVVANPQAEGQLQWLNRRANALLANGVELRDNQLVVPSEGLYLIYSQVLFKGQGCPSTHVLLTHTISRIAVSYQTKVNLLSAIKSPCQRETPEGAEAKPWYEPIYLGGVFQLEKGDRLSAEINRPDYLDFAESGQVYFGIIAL
Summary of the method: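 THP-1 cells were exposed to compounds for 17 hrs at 37 C, after which secreted TNF-alpha was measured by homogeneous HTRF (TR-FRET) using cryptate- and XL665-labeled anti-TNF-alpha antibodies, read after 3 hr at room temperature.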

[4] = qHTS assay for environmental chemicals that activate the Aryl hydrocarbon Receptor (AhR) signaling pathway (AID 651777); settings: 1A2-DRE human hepatoma cells, luciferase, 24 h; activation: stronger effect = higher value; further: % of control where 0% means no effect; nearly all actives have a fitted effect of over 15% in size
Summary of the method: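 Quantitative HTS in stably transfected human liver-derived cells whose luciferase gene sits downstream of the CYP1A2 promoter and dioxin response element. After 24 hr exposure at 37 C, One-Glo luminescence was measured.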

[5] = biological target: Peroxisome proliferator-activated receptor alpha (Homo sapiens) (UniProt Q07869); assay: qHTS assay for small molecule agonists of the peroxisome proliferator-activated receptor alpha (PPARalpha) signaling pathway (AID 651778); settings: PathHunter PPARalpha complementation, chemiluminescence, 6 h; stronger effect = higher value; further: % of control where 0% means no effect
Sequence of Peroxisome proliferator-activated receptor alpha (Homo sapiens) (Q07869 whole entry, looked up, the tested form may be a part): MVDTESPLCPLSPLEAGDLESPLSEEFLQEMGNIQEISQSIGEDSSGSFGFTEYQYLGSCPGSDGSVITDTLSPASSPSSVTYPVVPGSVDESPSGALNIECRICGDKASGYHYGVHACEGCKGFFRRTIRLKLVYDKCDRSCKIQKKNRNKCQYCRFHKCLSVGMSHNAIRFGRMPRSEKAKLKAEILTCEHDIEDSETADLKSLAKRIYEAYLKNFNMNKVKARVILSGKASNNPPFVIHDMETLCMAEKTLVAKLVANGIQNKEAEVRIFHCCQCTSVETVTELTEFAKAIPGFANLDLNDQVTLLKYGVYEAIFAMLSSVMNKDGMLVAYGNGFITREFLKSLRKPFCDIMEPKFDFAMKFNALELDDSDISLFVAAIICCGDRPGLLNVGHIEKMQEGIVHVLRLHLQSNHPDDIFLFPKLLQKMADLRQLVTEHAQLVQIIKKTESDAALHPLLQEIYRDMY
Summary of the method: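 Enzyme-fragment complementation assay in which ligand-bound PPARalpha translocates and forms an active enzyme that generates chemiluminescence. Cells were plated overnight, exposed to compound for 6 hr at 37 C, and then given detection reagent for 60 min at room temperature.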

[6] = biological target: Nuclear receptor ROR-gamma (Homo sapiens) (UniProt P51449); assay: qHTS assay for small molecule antagonists of the retinoid-related orphan receptor gamma (ROR-gamma) signaling pathway (AID 651802); further: series mostly up to about 92 µM; on the % scale 0 is the no-effect control and ±100 the full control effect; nearly all actives have a fitted effect of over 60% in size
Sequence of Nuclear receptor ROR-gamma (Homo sapiens) (P51449 whole entry, looked up): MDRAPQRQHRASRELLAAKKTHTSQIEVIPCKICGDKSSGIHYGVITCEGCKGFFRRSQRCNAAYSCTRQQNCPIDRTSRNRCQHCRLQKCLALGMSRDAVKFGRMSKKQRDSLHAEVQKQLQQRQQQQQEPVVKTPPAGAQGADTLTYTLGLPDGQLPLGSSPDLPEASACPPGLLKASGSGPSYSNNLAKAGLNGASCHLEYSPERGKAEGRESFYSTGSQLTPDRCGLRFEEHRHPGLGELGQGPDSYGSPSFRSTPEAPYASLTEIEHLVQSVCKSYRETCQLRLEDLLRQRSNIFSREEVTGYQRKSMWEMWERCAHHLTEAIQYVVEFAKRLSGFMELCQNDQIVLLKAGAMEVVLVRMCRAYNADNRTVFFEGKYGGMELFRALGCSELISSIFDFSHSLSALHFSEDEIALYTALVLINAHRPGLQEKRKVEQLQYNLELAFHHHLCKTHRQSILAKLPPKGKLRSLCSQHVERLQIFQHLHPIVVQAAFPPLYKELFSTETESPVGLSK
Summary of the method: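 CHO cells carrying TET-inducible ROR-gamma and an ROR response element–luciferase reporter were exposed to compound, then induced with doxycycline. After 16hr at 37C, luminescence was read; lower signal indicates antagonism.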

[7] = qHTS assay for small molecule agonists of the antioxidant response element (ARE) signaling pathway measured by Nrf2-dependant transcriptional activity (AID 720636; active means well fitted curve in the direction sought with a large enough effect in the repeat runs; an effect the other way counts as inactive or inconclusive; further: % of control where 0% means no effect)
Summary of the method: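 Quantitative HTS format in HepG2 cells stably expressing an ARE-luciferase reporter; 16 hr compound treatment at 37 C, luciferase signal detected with ONE-Glo.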

[8] = qHTS assay for small molecule antagonists of the retinoid-related orphan receptor gamma (ROR-gamma) signaling pathway - cell viability counter screen (AID 720652; active means well fitted curve in the direction sought with a large enough effect in the repeat runs; an effect the other way counts as inactive or inconclusive;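 further: series mostly up to about 92 µM; compound exposure lasted 16 hr before ATP read; on the % scale 0 is the no-effect control and ±100 the full control effect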)
Summary of the method: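 Counter screen in CHO cells carrying TET-inducible ROR-gamma and an ROR response element-luciferase reporter; cells plated 5 hr, compound pinned, doxycycline added, then 16 hr at 37 C. Viability read as intracellular ATP by CellTiter-Glo luminescence.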

[9] = qHTS assay for small molecule agonists of the antioxidant response element (ARE) signaling pathway measured by Nrf2-dependant transcriptional activity - cell viability counter screen (AID 720653; active means well fitted curve in the direction sought with a large enough effect in the repeat runs; an effect the other way counts as inactive or inconclusive; further: on the % scale 0 is the no-effect control and ±100 the full control effect); settings: ARE-bla HepG2 viability, CellTiter-Glo ATP luminescence, 16 h; stronger effect = lower value
Summary of the method: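 ARE-bla HepG2 cells treated with compounds for 16 h at 37C; this counter screen measures viability as intracellular ATP by CellTiter-Glo luminescence after 30 min at room temperature.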

[10] = qHTS assay for cell viability of HEK293 cells (AID 743288); settings: ATP luminescence (CellTiter-Glo), 18 h, stronger effect = lower value; further: on the % scale 0 is the no-effect control and ±100 the full control effect; nearly all actives have a fitted effect of over 50% in size
Summary of the method: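 The Tox21 protocol used parental HEK293 cells treated for 18 h at 37 C with compounds delivered by pintool; ATP-coupled luminescence after 30 min at room temperature gave viability.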

[11] = qHTS assay for cell viability of the p53RE-bla HCT-116 cell line (AID 743292); further: on the % scale 0 is the no-effect control and ±100 the full control effect; nearly all actives have a fitted effect of over 55% in size
Summary of the method: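 Viability of compound-treated p53RE-bla HCT-116 cells is taken from ATP-dependent luciferase luminescence. Treatment lasts 16 h at 37 C after a 5 h settling period; detection follows 30 min at room temperature.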

[12] = biological target: Nuclear receptor subfamily 1 group I member 2 (Rattus norvegicus) (UniProt Q9R1A7); assay: qHTS assay for small molecule activators of the rat pregnane X receptor (rPXR) signaling pathway (AID 651751; call rule not given here; further: 0% is about no effect); settings: rPXR reporter cells, luciferase (One-Glo), 24 h
Sequence of Nuclear receptor subfamily 1 group I member 2 (Rattus norvegicus) (Q9R1A7 whole entry, looked up): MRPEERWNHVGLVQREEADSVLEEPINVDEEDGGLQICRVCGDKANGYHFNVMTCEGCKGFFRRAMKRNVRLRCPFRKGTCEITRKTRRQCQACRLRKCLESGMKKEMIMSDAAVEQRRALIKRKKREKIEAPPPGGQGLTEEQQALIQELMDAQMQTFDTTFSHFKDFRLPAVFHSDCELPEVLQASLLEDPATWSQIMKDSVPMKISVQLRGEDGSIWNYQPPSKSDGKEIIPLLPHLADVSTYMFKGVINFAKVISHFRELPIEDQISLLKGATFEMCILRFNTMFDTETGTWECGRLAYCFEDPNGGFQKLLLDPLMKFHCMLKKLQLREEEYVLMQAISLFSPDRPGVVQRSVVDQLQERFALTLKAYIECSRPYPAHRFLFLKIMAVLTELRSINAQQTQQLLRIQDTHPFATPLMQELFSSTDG

[13] = qHTS assay for small molecule activators of the human pregnane X receptor (PXR) signaling pathway (AID 720659; call rule not given here; further: 0% is about no effect)

NCCCCCCN
inactive: Potency [1] | Potency [2] | Potency [3] | activation [4] 0.0666% | max response [5] -4.8% | Potency [6] | outcome [7] | Potency [8] | max response [9] -0.206% | max response [10] 10.3% | Potency [11] | max response [12] 2.77% | outcome [13]

Cc1ccccc1C(N)=O
inactive: Potency [1] | Potency [2] | Potency [3] | activation [4] -0.0237% | max response [5] -0.838% | Potency [6] | outcome [7] | Potency [8] | max response [9] -2.23% | max response [10] 10.1% | Potency [11] | max response [12] -3.36% | outcome [13]

CCC(O)C(C)(C)C (stereo not given)
inactive: Potency [1] | Potency [2] | Potency [3] | activation [4] 0.48% | max response [5] -0.805% | Potency [6] | outcome [7] | Potency [8] | max response [9] -4.91% | max response [10] -6.59% | Potency [11] | max response [12] 7.53% | outcome [13]

CCCCCCC=O
inactive: Potency [1] | Potency [2] | Potency [3] | activation [4] -0.184% | max response [5] -2.2% | Potency [6] | outcome [7] | Potency [8] | max response [9] 14.6% | max response [10] 5.62% | Potency [11] | max response [12] -7.57% | outcome [13]

CCCC=O
inactive: Potency [1] | Potency [2] | Potency [3] | activation [4] -0.933% | max response [5] 2.48% | Potency [6] | outcome [7] | Potency [8] | max response [9] -6.36% | max response [10] -2.32% | max response [12] 1.21% | outcome [13]

C=CCn1c(=O)n(CC=C)c(=O)n(CC=C)c1=O
inactive: Potency [1] | Potency [2] | Potency [3] | activation [4] 0.438% | max response [5] -0.851% | Potency [6] | outcome [7] | Potency [8] | max response [9] -13.5% | max response [10] 8.26% | Potency [11] | max response [12] 4.89% | outcome [13]

NC=O
inactive: Potency [1] | Potency [2] | Potency [3] | activation [4] 1.58% | max response [5] -1.01% | Potency [6] | outcome [7] | Potency [8] | max response [9] 6.13% | max response [10] -0.0358% | max response [12] -1.14% | outcome [13]

NC(=S)NNC(N)=S
inactive: Potency [1] | Potency [2] | Potency [3] | activation [4] 0.955% and 1.28% | max response [5] 0.409% and -1.13% | Potency [6] | outcome [7] | Potency [8] | max response [9] 1.26% and -5.12% | max response [12] -3.78% and 5.23% | outcome [13]

CCCC(C)CO (stereo not given)
inactive: Potency [1] | Potency [2] | Potency [3] | activation [4] -0.17% | max response [5] -5.48% | Potency [6] | outcome [7] | Potency [8] | max response [9] 13.6% | max response [10] -5.68% | Potency [11] | max response [12] 0.794% | outcome [13]

Cc1ccc(C)o1
inactive: Potency [1] | Potency [2] | Potency [3] | activation [4] -0.971% | max response [5] -7.85% | Potency [6] | outcome [7] | Potency [8] | max response [9] -12.8% | max response [10] -6.28% | Potency [11] | max response [12] -1.6% | outcome [13]

CC=C(Cl)Cl
inactive: Potency [1] | Potency [2] | Potency [3] | activation [4] -0.394% | max response [5] -5.05% | Potency [6] | outcome [7] | Potency [8] | max response [9] -6.27% | max response [10] 5.81% | Potency [11] | max response [12] -4.19% | outcome [13]

CCC(C)(C)C(=O)O
inactive: Potency [1] | Potency [2] | Potency [3] | activation [4] 0.179% | max response [5] -5.15% | Potency [6] | outcome [7] | Potency [8] | max response [9] -0.295% | max response [10] -3.48% | Potency [11] | max response [12] 5.04% | outcome [13]

CCCCC(CC)COCC1CO1 (stereo not given)
inactive: Potency [1] | Potency [2] | Potency [3] | activation [4] -1.2% | max response [5] -0.684% | Potency [6] | outcome [7] | Potency [8] | max response [9] -19% | max response [10] 0.479% | max response [12] 9.04% | outcome [13]

CCC(C)(C)OC
inactive: Potency [1] | Potency [2] | Potency [3] | activation [4] 0.579% | max response [5] -8.98% | Potency [6] | outcome [7] | Potency [8] | max response [9] -14.5% | max response [10] -19.7% | Potency [11] | max response [12] -4.5% | outcome [13]

C=C(C)OC(C)=O
inactive: Potency [1] | Potency [2] | Potency [3] | activation [4] -1.07% | max response [5] -3.39% | Potency [6] | outcome [7] | Potency [8] | max response [9] 7.41% | max response [10] -0.625% | Potency [11] | max response [12] -1.49% | outcome [13]

CCCOCC(C)O (stereo not given)
inactive: Potency [1] | Potency [2] | Potency [3] | activation [4] 1.17% | max response [5] -5.25% | Potency [6] | outcome [7] | Potency [8] | max response [9] 8.24% | max response [10] 2.22% | Potency [11] | max response [12] -0.746% | outcome [13]

Cc1ccc2ncccc2c1
inactive: Potency [1] | Potency [2] | Potency [3] | activation [4] 3.02% | max response [5] -2.02% | Potency [6] | outcome [7] | Potency [8] | max response [9] 5.85% | max response [10] -3.3% | max response [12] 2.4% | outcome [13]

CC1CCCO1 (stereo not given)
inactive: Potency [1] | Potency [2] | Potency [3] | activation [4] 2.22% | max response [5] 0.088% | Potency [6] | outcome [7] | Potency [8] | max response [9] -3.62% | max response [10] -15.7% | Potency [11] | max response [12] -1.92% | outcome [13]

CC(=O)c1cc(C)oc1C
inactive: Potency [1] | Potency [2] | Potency [3] | activation [4] 0.74% | max response [5] -8.47% | Potency [6] | outcome [7] | Potency [8] | max response [9] 1.5% | max response [10] -13.5% | Potency [11] | max response [12] 1.56% | outcome [13]

Cc1cccc(Br)c1
inactive: Potency [1] | Potency [2] | Potency [3] | activation [4] 0.194% | max response [5] -5.52% | Potency [6] | outcome [7] | Potency [8] | max response [9] 6.53% | max response [10] 1.57% | Potency [11] | max response [12] -3.61% | outcome [13]

CCCCCCCCCCCCC1CO1 (stereo not given)
inactive: Potency [1] | Potency [2] | Potency [3] | activation [4] 0.974% | max response [5] -4.01% | Potency [6] | outcome [7] | Potency [8] | max response [9] 1.04% | max response [10] -4.83% | Potency [11] | max response [12] 4.9% | outcome [13]

CCC1CO1 (stereo not given)
inactive: Potency [1] | Potency [2] | Potency [3] | activation [4] 0.0109% | max response [5] -1.3% | Potency [6] | outcome [7] | max response [9] 1.19% | Potency [11] | max response [12] 4.08% | outcome [13]

CCc1ccccc1
inactive: Potency [1] | Potency [2] | Potency [3] | activation [4] 3.73% | max response [5] -3.6% | Potency [6] | outcome [7] | max response [9] -7.67% | max response [10] -3.72% | Potency [11] | max response [12] -0.471% | outcome [13]
